Records with an inconclusive call do not appear. Values without a mark were called inactive. Active and inactive are the calls of the source. Calls follow the shape of the dose curve; as a rule, active = well fitted inhibition curve with a large enough effect; inconclusive = small, poorly fitted or top-dose-only effect; inactive = no such curve, though single readings can be large or run the other way.

The test system of assay [1] is Zika virus NS2B-NS3 protease (unlinked complex). Put plainly: Primary screen GU Rhodamine qHTS for Zika virus inhibitors: Unlinked NS2B-NS3 protease assay (AID 1347159). Also: nearly all actives have a fitted effect of over 60% in size. Also: potency is read from the fitted curve at half-maximal effect. As to activity change, negative = inhibition: % is scaled to controls: 0 for no effect and ±100 for the full control effect. Particulars: Recombinant ZIKV NS2B-NS3 protease, Rhodamine110 substrate fluorescence; series mostly up to 107 µM. The gist of the method:
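Buffer 10 mM Tris-HCl pH 8.0, 0.01% Tween 20. Unlinked protease 25 nM; compound preincubation 15 min, RT, protected from light. Substrate Rhod110, 1.5 microM; ~15% conversion in 15 min.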
A general note: qHTS replaces the single test concentration by a dilution series.

Assay [2] can be described thus: qHTS to identify inhibitors of the type 1 interferon - major histocompatibility complex class I in skeletal muscle: primary screen against the NCATS Mechanism Interrogation Plate v5.0 (MIPE) Libary (AID 1347411).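 Also: plate controls were vehicle for no effect and reference inhibitor for full effect; nearly all actives have a fitted effect of over 65% in size.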 Particulars: iHSKM cells + IFN-b, HiBiT-tagged MHC-I luminescence, 24 h; series mostly up to 45.8 µM. The gist of the method: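 IFN-beta-driven (4 ng/ml) HLA-B-HiBit expression in CRISPR-tagged C25cl48 myoblasts; compounds 11-pt, 1:3, max 46 uM, 24 hr exposure; lytic NanoLuc complementation luminescence.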

The test system of assay [3] is Zika virus NS2B-NS3 protease (linked construct). Nature of the assay: Primary screen NINDS Rhodamine qHTS for Zika virus inhibitors (AID 1347160). Also: nearly all actives have a fitted effect of over 55% in size. Also: potency is read from the fitted curve at half-maximal effect. As to activity change, negative = inhibition: % is scaled to controls: 0 for no effect and ±100 for the full control effect. Particulars: purified NS2B-NS3 protease, Rhodamine110 substrate fluorescence; series mostly up to 57.1 µM. The method in brief:
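Aprotinin served as in-plate control. Conditions: 25 nM linked NS2B-NS3, pH 8.0 Tris buffer, titrated compounds, 15 min preincubation and 15 min reaction with 1.5 microM Rhod110 substrate at room temperature.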

Assay [4] deals with Calcium and integrin-binding protein 1 (Homo sapiens) (UniProt Q99828). Nature of the assay: Confirmatory qHTS for Identification of Calcium Integrin Binding Protein 1 (CIB1) Competitor (AID 1508617). Also: nearly all actives have a fitted effect of over 65% in size. Also: potency is read from the fitted curve at half-maximal effect. As to activity change, negative = inhibition: % is scaled to controls: 0 for no effect and ±100 for the full control effect. Particulars: CIB1 binding competition assay, biochemical qHTS; series mostly up to 114 µM. The method in brief: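 Fluorescence polarization competition: CIB1-GST (1 uM final) in 5 mM HEPES pH 7.4, 125 mM NaCl, 5 mM CaCl2, 0.01% Tween20 preincubated 15 min RT with compound (up to 114 uM), then FITC-alphaIIb peptide (100 nM) added, 15 min RT.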
Chain of Calcium and integrin-binding protein 1 (Homo sapiens) (Q99828 whole entry, looked up): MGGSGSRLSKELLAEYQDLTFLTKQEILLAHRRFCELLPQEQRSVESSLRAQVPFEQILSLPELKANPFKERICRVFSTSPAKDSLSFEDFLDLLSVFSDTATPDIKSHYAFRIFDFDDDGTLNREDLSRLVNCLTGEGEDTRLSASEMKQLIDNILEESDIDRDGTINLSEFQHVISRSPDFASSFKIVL

Regarding `COc1cccc(-c2ccc(NC(=O)C3=C(C(=O)O)CCC3)c(F)c2)c1`, the Potency in assay [1] was 17.8 µM (active). In addition, the Potency entry in assay [2] is “inactive”.
For `C=CC(=O)N1CCC[C@@H](n2nc(-c3ccc(Oc4ccccc4)cc3)c3c(N)ncnc32)C1`, the Potency entry in assay [3] is “inactive”.
On to `O=C(CCCCCCC(=O)Nc1ccc([C@H]2O[C@@H](CSc3nc(-c4ccccc4)c(-c4ccccc4)o3)C[C@@H](c3ccc(CO)cc3)O2)cc1)NO`, for which the Potency in assay [1] is 8.91 µM (active). In addition, the activity change, negative = inhibition in assay [2] was 14.6% [at 8.44 µM].
For `Cn1cc(-c2[nH]c3cc(NC(=O)[C@H](N)C4CCCCC4)cc4c3c2C=NNC4=O)cn1`, the Potency entry in assay [1] and in assay [3] was “inactive” each time. The Potency in assay [4] was 50.1 µM (active).
With `CCNC(=O)Nc1ccc2ncc(Nc3ccc(C)cc3)nc2n1`, in assay [3], the Potency is 35.5 µM (active).
Take `Cc1nc(N)ncc1-c1nc(N2CCOCC2)c2sc(C(C)(C)O)cc2n1`: the Potency result in assay [3] is “inactive”.
Still for that read-out and setting: under `CCCCCN(CCC12CC3CC(CC(C3)C1)C2)C(=O)NCCCc1ccncc1` stands “inactive”; under `c1ccc2c(CCNc3ccc(Nc4ccncc4)cc3)c[nH]c2c1`, “inactive”.
Still for that read-out and setting: in the case of `CCOc1ccccc1OCCNC(C)Cc1ccc(OC)c(S(N)(=O)=O)c1` (stereo not drawn) it was “inactive”; in that of `CCCCOc1c(C(=O)c2c(F)cc(C)cc2F)cnc2n[nH]cc12`, “inactive”.
For the compound `CNC(=O)CN1CCC(Oc2cc3c(Nc4cccc(Cl)c4F)ncnc3cc2OC)CC1`, the Potency entry in assay [1], in assay [3] and in assay [2] was “inactive” throughout.
With `C=CCn1c(=O)c2cnc(Nc3ccc(N4CCN(C)CC4)cc3)nc2n1-c1cccc(C(C)(C)O)n1`, the Potency result in assay [1], in assay [3] and in assay [2] was “inactive” throughout.
As to `CC(=O)Nc1sc2c(c1-c1nc3ccccc3s1)CNC2`, the Potency entry in assay [1], in assay [3] and in assay [4] was “inactive” throughout.

(Values after PubChem BioAssay (NCATS).)
